Among the data in PubChem BioAssay (NCI) are growth values, retold here.

The panel holds about 83,000 compounds, 20% with a hit somewhere; the sample as a whole holds those more often.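 For each line, cells grew in 96-well plates with the test compound present at a single concentration for 48 hours.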 Values without a mark were called inactive. The source made the active and inactive calls. The calls were made as follows: active = growth percent below 10; inactive = the rest.

Among the test systems are NCI-H23 lung; NCI-H226 lung; NCI-H322M lung; HOP-62 NSCLC; NCI-H460 lung; HOP-92 NSCLC; NCI-H522 lung; A549/ATCC NSCLC; 786-0 renal; COLO 205 colon; DU-145 prostate; K-562 leukemia; MALME-3M melanoma; MDA-MB-231 breast; RXF 393 renal; SF-268 CNS; SF-295 CNS; SF-539 CNS; UACC-257 melanoma; M14 melanoma.
Experiment in all cases: NCI-60 one-dose screen, 48 h (100 = growth as untreated, 0 = no growth, -100 = all killed)
Holding throughout (conditions): 10 µM unless noted

On to `O=c1[nH]cc(N(CCCl)CCCl)c(=O)[nH]1`, for which the growth with NCI-H23 lung is 54.2%; in the experiment with NCI-H226 lung, 76.5%; in the experiment with NCI-H322M lung, 96.6%; with HOP-62 NSCLC, 103%; in the experiment with NCI-H460 lung, 31.8%; in the experiment on HOP-92 NSCLC it was 2.65% (active). The growth in the experiment on NCI-H522 lung is 53.8%; in the experiment on A549/ATCC NSCLC, 77.5%; in the experiment on 786-0 renal it was 44.9%; in the experiment on COLO 205 colon, 81%; with DU-145 prostate, 52.4%; in the experiment on K-562 leukemia, 83%. For the same compound, the growth in the experiment with MALME-3M melanoma is 62.5%; with MDA-MB-231 breast it was 95.2%; in the experiment with RXF 393 renal, 68.6%; in the experiment with SF-268 CNS it was 52%; in the experiment with SF-295 CNS it was 49.6%; in the experiment on SF-539 CNS it was 46.2%. Moreover, the growth in the experiment on UACC-257 melanoma is 62%; in the experiment on M14 melanoma it was 73.5%.
On to `CCCC[C@H](NC(=O)[C@H]1CCCN1C)C(=O)N(C)[C@H](C[C@@H](OC(C)=O)c1nc(C(=O)N[C@@H](Cc2ccccc2)C[C@H](C)C(=O)OCC)cs1)C(C)C`, for which the growth in the experiment with NCI-H23 lung is 24.4%; in the experiment on NCI-H226 lung it was 37.2%; in the experiment with NCI-H322M lung it was 33.3%; in the experiment with HOP-62 NSCLC it was 21.8%; in the experiment with NCI-H460 lung, 7.53% (active); with HOP-92 NSCLC, 7.16% (active). Besides, the growth is -12.1% (active) in the experiment with NCI-H522 lung; 8.16% (active) with A549/ATCC NSCLC; 3.94% (active) with 786-0 renal; -66.7% (active) with COLO 205 colon; 12.8% in the experiment with DU-145 prostate; 9.85% (active) with K-562 leukemia. Also, the growth is 49.5% in the experiment on MALME-3M melanoma; 3.51% (active) in the experiment with MDA-MB-231 breast; 25.3% in the experiment with RXF 393 renal; 25.8% with SF-268 CNS; 13.3% in the experiment with SF-295 CNS; 0.375% (active) in the experiment with SF-539 CNS. For the same compound, the values for the growth with UACC-257 melanoma and in the experiment with M14 melanoma were 46.1% and -12% (active), respectively.
As for `CC(C)(C)C(=O)OCOP(=O)(NCc1ccccc1)C1CCCN(O)C1=O` (stereo not given), the growth in the experiment with NCI-H23 lung is 49.1%; in the experiment with NCI-H226 lung, 32.4%; with NCI-H322M lung, 27.8%; in the experiment on HOP-62 NSCLC, 23.4%; in the experiment with NCI-H460 lung it was 7.07% (active); in the experiment with HOP-92 NSCLC, 34%. For the same compound, the growth with NCI-H522 lung was 8.18% (active); with A549/ATCC NSCLC it was 29.9%; with 786-0 renal, 23.9%; with COLO 205 colon, 45.7%; with DU-145 prostate, 55%; in the experiment with K-562 leukemia, 32.3%. The growth in the experiment with MALME-3M melanoma was 19.9%; with MDA-MB-231 breast it was 22.6%; in the experiment on RXF 393 renal, 8.85% (active); with SF-268 CNS, 10.5%; in the experiment on SF-295 CNS, 60.3%; with SF-539 CNS, 45.2%. The growth is 57.3% in the experiment on UACC-257 melanoma and 38.4% in the experiment with M14 melanoma.
Regarding `COc1ccc(S(=O)(=O)Nc2c(/C=C\c3cc(OC)c(OC)c(OC)c3)ccc(OC)c2O)cc1OC`, the growth is 33.2% in the experiment with NCI-H23 lung; 29% in the experiment on NCI-H226 lung; 44.3% in the experiment on NCI-H322M lung; 71.5% in the experiment with HOP-62 NSCLC; 5.24% (active) in the experiment on NCI-H460 lung; 30.5% in the experiment on HOP-92 NSCLC. Further, the growth in the experiment on NCI-H522 lung was -9.02% (active); in the experiment with A549/ATCC NSCLC, 20.9%; in the experiment with 786-0 renal, 14%; with COLO 205 colon it was -39.3% (active); in the experiment with DU-145 prostate it was -10.2% (active); in the experiment on K-562 leukemia it was 17.2%. In addition, the growth in the experiment on MALME-3M melanoma was 69.2%; in the experiment on MDA-MB-231 breast, 1.41% (active); in the experiment with RXF 393 renal, 24.6%; with SF-268 CNS, 23.7%; with SF-295 CNS it was 12%; in the experiment with SF-539 CNS it was -14.6% (active). Also, the growth in the experiment on UACC-257 melanoma was 58.5%; in the experiment with M14 melanoma it was 9.05% (active).
As to `CSc1nc(Cl)cc(N2CC2)n1`, the growth was 103% in the experiment on NCI-H23 lung; 108% in the experiment with NCI-H226 lung; 128% with NCI-H322M lung; 103% in the experiment on HOP-62 NSCLC; 105% with NCI-H460 lung; 93% with HOP-92 NSCLC. The growth in the experiment on NCI-H522 lung is 126%; in the experiment on A549/ATCC NSCLC it was 102%; in the experiment with 786-0 renal, 104%; in the experiment with COLO 205 colon it was 139%; in the experiment on DU-145 prostate, 110%; with K-562 leukemia, 120%. The growth is 105% in the experiment with MALME-3M melanoma; 106% in the experiment on MDA-MB-231 breast; 111% in the experiment on RXF 393 renal; 99.1% in the experiment with SF-268 CNS; 115% with SF-295 CNS; 98.8% in the experiment with SF-539 CNS. Further, the growth with UACC-257 melanoma was 107%; with M14 melanoma, 114%.
As for `COC1CC2c3ccccc3C1C(C)=[N+]2C` (stereo not given), the growth with NCI-H23 lung was 89.3%; in the experiment on NCI-H226 lung it was 90.8%; in the experiment on NCI-H322M lung it was 99.5%; in the experiment on HOP-62 NSCLC, 110%; in the experiment on NCI-H460 lung, 106%; in the experiment on HOP-92 NSCLC, 98.7%. Moreover, the growth was 79.8% with NCI-H522 lung; 96% in the experiment on A549/ATCC NSCLC; 98.9% with 786-0 renal; 120% with COLO 205 colon; 110% in the experiment on DU-145 prostate; 110% with K-562 leukemia. The growth is 88.7% with MALME-3M melanoma; 99.5% in the experiment on MDA-MB-231 breast; 98% in the experiment with RXF 393 renal; 107% with SF-268 CNS; 94.2% in the experiment on SF-295 CNS; 102% with SF-539 CNS. Moreover, the growth in the experiment with UACC-257 melanoma is 95.6%; with M14 melanoma it was 103%.
Take `Cn1cc(-c2csc(-c3cn(CCCCN4CCCCC4)c4ccc(F)cc34)n2)c2cccnc21`: the growth in the experiment on NCI-H23 lung was 79.8%; in the experiment with NCI-H226 lung it was 74.6%; in the experiment on NCI-H322M lung, 81.5%; in the experiment with HOP-62 NSCLC it was 88.8%; in the experiment with NCI-H460 lung, 89.3%; with HOP-92 NSCLC it was 51.7%. The growth in the experiment with NCI-H522 lung is 86.2%; in the experiment on A549/ATCC NSCLC it was 92.6%; in the experiment with 786-0 renal it was -62% (active); in the experiment on COLO 205 colon it was 96.7%; in the experiment on DU-145 prostate, -81% (active); with K-562 leukemia it was -76.1% (active). Moreover, the growth in the experiment on MALME-3M melanoma is -68.4% (active); in the experiment on MDA-MB-231 breast, 71.4%; in the experiment with RXF 393 renal, 26.8%; in the experiment with SF-268 CNS, 72%; in the experiment with SF-295 CNS, 99.7%; in the experiment with SF-539 CNS it was 75.3%. The growth in the experiment with UACC-257 melanoma was -42.6% (active); in the experiment on M14 melanoma it was -78.7% (active).
